Bioassay records (PubChem BioAssay)
HT1080NT lethal – kills 2HG-producing HT-1080-NT fibrosarcoma cells; HT-1080-NT fibrosarcoma viability, CellTiter-Glo ATP luminescence, 48 h; Potency, µM (titrated, usually from 46.1 µM), for inactives: top-dose activity, negative = less viability, hits mostly cytotoxic; actives 1.6% (n = 360,000); AID 686970;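 note: NT is the 2HG producing partner of a matched IDH1 knockdown line; potency is the fitted concentration of half-maximal effect; 0% = DMSO-treated cells and -100% = media-only wells without cells; nearly all actives have a fitted effect of over 55% in size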
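A 48-hour cytotoxicity screen used HT-1080-NT cells plated 2 hours before compound delivery. ATP-based CellTiter-Glo luminescence measured viability, normalized to DMSO and no-cell controls.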
TDP1 cell CPT – growth inhibition of DT40 Tdp1-/-;hTDP1 cells with camptothecin (screen for TDP1 inhibitors); actives 12% (n = 420,000); Potency, µM (series often up to 46.2 µM), inactives show at the highest dose activity change, negative = growth inhibition, usual class: inhibitors; chicken DT40 Tdp1-/-;hTDP1 cells + 20 nM CPT, ATP luminescence, 48 h; note: potency is the fitted concentration of half-maximal effect; nearly all actives have a fitted effect of over 55% in size
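Cell growth measured by CellTiter-Glo luminescence after a minimum 48 h, 37 C compound exposure with 20 nM CPT in Tdp1-knockout DT40 cells stably expressing hTDP1, seeded 400/well; qHTS titration format.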
TDP1 cell noCPT – qHTS for Inhibitors of human tyrosyl-DNA phosphodiesterase 1 (TDP1): qHTS in cells in absence of CPT. AID 686978, 2013. Potency, µM (titrated, usually from 46.2 µM), without a hit: top-dose activity change, negative = growth inhibition, hits mostly inhibitors. actives 15% (n = 420,000). DT40 Tdp1-/- hTDP1 cells, no CPT, ATP luminescence, 48 h; note: potency is the fitted concentration of half-maximal effect; nearly all actives have a fitted effect of over 55% in size
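Stably hTDP1-transfected Tdp1-null chicken DT40 cells were treated with library compounds minus camptothecin and grown for at least 48 hr at 37 °C, after which cellular ATP was quantified by luminescence.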
HT1080 IDH1KD tx – kills HT-1080 cells with IDH1 knockdown; HT-1080 IDH1 knockdown viability, ATP luminescence, 48 h; actives 2% (n = 360,000); Potency, µM (top dose mostly 46.1 µM), inactives show at the highest dose activity, negative = toxicity, most hits filed as cytotoxic;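 note: potency is the fitted concentration of half-maximal effect; 0% = DMSO wells and -100% = cell-free medium wells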
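Cytotoxicity counter-line: IDH1KD HT-1080, 48 h, CellTiter-Glo. Curves classed by r2, magnitude and activity.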
IL1B secr inh – blocks inflammasome-driven IL-1 beta release | THP-1 LPS/ATP IL-1B secretion, AlphaLISA, 16 h; stronger effect = lower value | activity change, % at 57.5 µM | actives 4.7% (n = 360,000); in the data active = activity change below about -50%; inconclusive = mostly about -30% to -49%
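Secreted IL-1B measured by AlphaLISA bead assay after 16 h compound exposure of THP-1 cells; compounds (final up to 57.5 uM) added 1 h before LPS (250 ng/mL) and ATP (1.25 mM) stimulation; lower signal means less secretion.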
* marks the source's active call; other numbers are inactive results; ? = inconclusive; nt = no result shown; [ ] = remark or other dose. Rows were chosen to be rich in hits. Some 19% of all compounds tested hit in one or more screens of this group. Unless noted, calls come from the whole dose curve; as a rule, active = well fitted curve in the direction sought with a large enough effect; inconclusive = small, poorly fitted or top-dose-only effect, or another doubt; inactive = no such curve, though single readings can be large; an effect the other way counts as inactive or inconclusive. Unless noted, % is set by controls: 0 for no effect and ±100 for the full control effect.

SMILES	HT1080NT lethal	TDP1 cell CPT	TDP1 cell noCPT	HT1080 IDH1KD tx	IL1B secr inh
CCOC(=O)c1c(C)oc2ncnc(N3CCN(c4ccccc4F)CC3)c12	nt	18µM*	13µM*	nt	nt
Cc1ccc(-c2nnc(Nc3cccc(Cl)c3)c3ccccc23)cc1S(=O)(=O)N1CCN(C)CC1	nt	12µM*	21µM*	nt	nt
CC(NC(=O)COC(=O)CNC(=O)C1CCCCC1)c1ccccc1 (stereo not drawn)	1%	11%	4%	-2%	-6
CN1C(=O)c2ccc(NC(=O)c3ccc(N4CCCCC4)c([N+](=O)[O-])c3)cc2C1=O	3%	23µM*	?	-5%	29
Cc1nn(Cc2ccc(Cl)c(Cl)c2)c(C)c1NC(=O)c1noc2c1CCCCC2	-3%[9.24 µM]	12µM*	13µM*	-14%	-19
O=C(NCc1cccs1)C1CCCN(c2ncccn2)C1 (stereo not drawn)	0%	-21%	-2%	0%	6
O=C(N/N=C1\CCc2ccccc21)c1ccncc1	-9%	3%	-30%	-9%	-5
CCOc1ccc(N(CC(=O)NC2CCCCC2)S(=O)(=O)c2ccccc2)cc1	-21%	-4%	?	-28%	-15
O=C(CSc1ccccc1F)NCC(c1cccs1)N1CCOCC1 (stereo not drawn)	0%[9.24 µM]	?	?	13%	32
O=[N+]([O-])c1cccc(-c2cc3ccccc3[nH]2)c1	0%	-19%	-7%	5%	23
COc1ccccc1C(=O)Nc1nnc(S(=O)(=O)N2CCN(c3ccc(F)cc3)CC2)s1	-5%	?	?	1%	110
CC1(C)Cc2c(sc(NC(=O)c3ccccc3Cl)c2C(=O)O)CO1	11%	6%	-2%	3%	-17
C#CCOCCOCCOCCNc1nc(N2CCN(C(=O)[C@H]([C@@H](C)O)n3cc(CCCCN)nn3)CC2)nc(N2CCN(C(=O)[C@H](CCCCN)n3cc(CC(C)O)nn3)CC2)n1 (stereo partly drawn)	-1%	-19%	-6%	-2%	-10
N#Cc1ccc(-n2nccc2-c2cnc3n(c2=O)CCS3)cc1	5%	?	?	9%	7
Cc1cccc(NC(=O)C2CCN(S(=O)(=O)c3ccc4c(c3)NC(=O)CO4)CC2)c1	-12%	?	-16%	-13%	-12
O=C(CCN1C(=O)/C(=C\c2cccc(Br)c2)SC1=S)NCCCN1CCOCC1	-12%	?	?	-16%	-20
O=C(/C=C\c1ccco1)Oc1cccc2cccnc12	?	0.58µM*	0.65µM*	15µM*	-165*
COc1ccc(CN(Cc2ccccc2)C(=O)c2cccc(C#N)c2)cc1COc1ccc(NC(C)=O)cc1	-1%	8.9µM*	14µM*	-1%	nt
CCN1C(=O)[C@H]2[C@@H](c3ccc(C)cc3)N3C(=O)N(c4ccc(C)cc4)C(=O)[C@@]3(CC)[C@H]2C1=O	2%	-6%	-16%	23%	4
C[C@@H]1[C@H](c2ccccc2)OCCS(=O)(=O)N1Cc1ccccc1F	nt	?	13µM*	nt	nt
O=C(CCl)NC1CCCc2ccccc21 (stereo not drawn)	?	15µM*	18µM*	?	-98*
O=C(Nc1cc(-c2ccccc2)nn1-c1ccccc1)c1ccccc1F	-8%	?	?	0%	-29
Cc1ccc(S(=O)(=O)N2[C@H](C(C)C)[C@H]3[C@H]4C(=O)N(c5ccccc5)C(=O)[C@H]4CC(=O)[C@H]3[C@@H]2c2ccccc2)cc1	20%	11%	-20%	11%	8
CN(Cc1cccs1)C(=O)Cn1cnc2ccccc2c1=O	-1%	3%	10%	6%	15
CN(C)CCNc1nc2sc3c(c2c(=O)n1CCc1ccccc1)CCCCC3	-24%	21µM*	10µM*	?	-75*
SMILES	HT1080NT lethal	TDP1 cell CPT	TDP1 cell noCPT	HT1080 IDH1KD tx	IL1B secr inh
COCCCNC(=O)c1sc2ncn(CC(=O)Nc3ccc(C)c(Cl)c3)c(=O)c2c1C	-4%	?	21µM*	-22%	17
O=C(CCc1nnc(Cc2ccc(-c3ccccc3)cc2)o1)NCC1CC1	-5%	-20%	-27%	-3%	-2
C=CCOC(=O)C1=C[C@@H](c2ccccc2)[C@H](CCCO)[C@@H](OCC)O1	?	15µM*	?	?	16
Cc1csc(NC(=O)CSc2nnc(-c3ccncc3)o2)n1	-1%	?	?	3%	-15
CCOC(=O)CS(=O)(=O)c1nc(-c2ccccc2)cc(C(F)(F)F)n1	9.2µM*	0.65µM*	1.6µM*	6.5µM*	-125*
CNC(=S)NN=C(C)c1ccc(OC)cc1O	16%	0.016µM*	0.012µM*	25%	-76*
CCOC(=O)c1ccc(NS(=O)(=O)c2ccc3c(c2)oc(=O)n3C)cc1	-4%	3.7µM*	?	-12%	8
CCC1(C2CCN(C(=O)c3ccc4ccccc4c3)CC2)NC(=O)N(CCc2scnc2C)C1=O (stereo not drawn)	nt	-4%[9.04 µM]	-20%	nt	nt
Cc1ccc2ccc(C(Nc3ccccc3)c3ccc(Cl)cc3)c(O)c2n1 (stereo not drawn)	-18%	4.1µM*	3.3µM*	?	65
O=C(Nc1cn(-c2ccccc2)nc1-c1ccc(Cl)cc1)c1ccccc1	-1%	?	?	4%	4
Cc1ccc(C(=O)N(CC(=O)NC2CCCC2)c2cccc(F)c2)s1	-4%	3%	-21%	-4%	-80*
O=C(CSc1ncccn1)NN=C1CCCCCCC1	14%	-4%	-21%	14%	18
O=C(NCC(c1cccnc1)N1CCN(c2ccc(F)cc2)CC1)OCc1ccccc1 (stereo not drawn)	-7%	?	15µM*	-5%	-17
CC(C)(Oc1ccc(Cl)cc1)C(=O)Nc1ccc(-c2nc3ncccc3o2)cc1	nt	16µM*	18µM*	nt	nt
Cc1cccc(CN2CCN(C3CN(Cc4cn(Cc5ccccc5)nn4)S(=O)(=O)C3)CC2)c1 (stereo not drawn)	?	?	?	11%	5
COc1ccc(CNC(=O)c2ccc3c(c2)N(Cc2ccccc2F)C(=O)c2ccccc2S3=O)cc1 (stereo not drawn)	nt	-7%	?	nt	nt
Nc1nc(Br)c2c(F)cccc2c1-c1ccc(F)cc1	-3%	-7%	?	?	-2
CC1(C(=O)N2CCCCC2)CCN1C(=O)c1ccccc1CCc1ccccc1 (stereo not drawn)	8%	?	15µM*	6%	0
Cc1nc2ccccc2c(=O)n1/N=C/c1cn(-c2ccccc2)nc1-c1cccs1	-22%	?	21µM*	-19%	1
